# Measurements published in PubChem BioAssay (EPA / NIEHS).
# Inconclusive results are not listed. Active and inactive are the calls of the source. How the source made its calls: active means hit-call score of the fitted dose curve at least 0.9, where 1 is the maximum; inconclusive means response in the unintended direction; inactive means score below 0.9.
# Assay: ACEA_AR_agonist_AUC_viability: ACEA Biosciences xCELLigence Real-Time Cell Analysis on Androgen Receptor Agonism for Viability (AID 2283775);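 on AC50: viability read 80 hours after compound addition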
# Experimental: ACEA_AR_agonist is a cell-based, single-readout assay that uses 22Rv1, a human prostate cancer cell line, with measurements taken at 80 hours after chemical dosing in a 384-well plate, although TO5 and TO6 (mc0.srcf) used a 96-well plate. Differences in plate size can be ignored given data normalization.ACEA_AR_80hr is one of two assay component(s) measured or calculated from the ACEA_AR assay. It is designed to make measurements of real-time cell-growth kinetics, a form of growth reporter, as detected with electrical impedance signals by Real-Time Cell Electrode Sensor (RT-CES) technology.Data from the assay component ACEA_AR_AUC_viability was analyzed in the positive analysis fitting direction relative to DMSO as the negative control and baseline of activity. Using a type of growth reporter, loss-of-signal activity can be used to understand changes in the viability. Furthermore, this assay endpoint can be referred to as a secondary readout, because this assay has produced multiple assay endpoints where this one serves a viability function. To generalize the intended target to other relatable targets, this assay endpoint is annotated to the cell cycle intended target family, where the subfamily is cytotoxicity.
# The xCELLigence system Multi-E-Plate stations were used to measure the time-dependent response to chemicals. Each compound was tested in an eight-point, 1:4 serial dilution series starting at a maximum final concentration of 100 uM. A maximum starting concentration of 0.5% DMSO was present in the 100 uM chemical samples and was diluted along with the test article dilution series. The screen was performed in biological duplicate using two separate, 96-well, E-Plates 96 for each dilution series (n = 2). Positive controls (MG132 and testosterone) and a negative control (assay media) were tested in quadruplicate on each testing plate. Then, 0.5% and 0.125% DMSO were tested in duplicates in each plate to serve as solvent controls for the 2 highest concentrations of testing compounds: 100 uM and 25 uM. Reference compounds were tested with 8 concentrations with 1:5 serial dilutions. All screening was carried out by ACEA Biosciences, Inc. (San Diego, CA). 22Rv1 cells purchased from ATCC were maintained in media supplemented with 10% fetal bovine serum (FBS). Before screening, 22Rv1 cells were preconditioned in assay medium. Cells were then detached and seeded in E-Plates 96 in assay medium. After overnight monitoring of growth once every hour, compounds were added to […] cells and remained in the medium until the end of the experiment. Cellular responses were then recorded once every 5 min for the first 5 h, and once every hour for an additional 100 h.
SMILES,outcome,AC50
c1ccc(-c2ccccc2)cc1,inactive,
CCOCCOC(C)=O,inactive,
Cc1cccc(C)c1N,inactive,
Cc1cc(O)ccc1Cl,inactive,
CN(C)c1nc(=O)n(C2CCCCC2)c(=O)n1C,inactive,
CCCCCCCCCc1ccc(O)cc1,,22.9 µM (active)
O=C(O)C(F)(F)C(F)(F)C(F)(F)C(F)(F)C(F)(F)C(F)(F)C(F)(F)C(F)(F)C(F)(F)F,,71.7 µM (active)
CCCCCCCCOC(=O)c1ccccc1C(=O)OCCCCCCCC,inactive,
O=C(NC(=O)c1c(F)cccc1F)Nc1cc(Cl)c(OC(F)(F)C(F)F)c(Cl)c1,,50 µM (active)
ClC1=C(Cl)[C@]2(Cl)[C@@H]3[C@@H]4C[C@@H]([C@H]5O[C@@H]45)[C@@H]3[C@@]1(Cl)C2(Cl)Cl,,50 µM (active)
Oc1ccc(C(c2ccc(O)cc2)(C(F)(F)F)C(F)(F)F)cc1,,25.9 µM (active)
Oc1c(Cl)c(Cl)c(Cl)c(Cl)c1Cl,,15.2 µM (active)
CCOP(=S)(OCC)SCSC(C)(C)C,,82.5 µM (active)
CCC(C)c1cc([N+](=O)[O-])cc([N+](=O)[O-])c1O (stereo not given),,12.7 µM (active)
Cc1cc2c3c(c1)C(c1ccccc1)=N[C@@H](NC(=O)c1ccncc1)C(=O)N3CC2,,50 µM (active)
CC(c1ccc(O)cc1)(c1ccc(O)cc1)c1ccc(O)cc1,,17.8 µM (active)
Sc1ccccc1,inactive,
ClC(Cl)=C(c1ccc(Cl)cc1)c1ccc(Cl)cc1,,29.6 µM (active)
COS(=O)(=O)OC,inactive,
O=C(N[C@H]1CN2CCC1CC2)c1cc2ccoc2cn1,inactive,

SMILES,outcome,AC50
O=C(O)C(F)(F)C(F)(F)C(F)(F)C(F)(F)C(F)(F)C(F)(F)C(F)(F)C(F)(F)F,,74.2 µM (active)
Oc1ccc(Cl)cc1Cl,inactive,
O=C(NC(=O)c1cc(F)c(F)cc1Cl)Nc1cc(F)ccc1N1CCC(C(=O)O)CC1,inactive,
OCC(O)CO,inactive,
c1cc2ccc3cccc4ccc(c1)c2c34,inactive,
CC(C)(O)C(=O)Nc1ccc([N+](=O)[O-])c(C(F)(F)F)c1,,84 µM (active)
O=S(=O)(O)C(F)(F)C(F)(F)C(F)(F)C(F)(F)C(F)(F)C(F)(F)F,inactive,
C=CC(N)=O,inactive,
Cc1ccccc1CO[C@@H]1C[C@@]2(C(C)C)CC[C@]1(C)O2,,76.7 µM (active)
ClC1=C(Cl)[C@]2(Cl)[C@@H]3[C@H]4C[C@H]([C@@H]5O[C@H]45)[C@@H]3[C@@]1(Cl)C2(Cl)Cl,,24.1 µM (active)
CC(C)(c1ccccc1)c1ccc(O)cc1,,12.1 µM (active)
CCCN(CCC)N=O,inactive,
O=NN(c1ccccc1)c1ccccc1,inactive,
CN(C)CCO,inactive,
Clc1ccc(Cl)cc1,inactive,
CCC(C)(c1ccc(O)cc1)c1ccc(O)cc1,,50 µM (active)
Cc1cc(-c2ccc(N)c(C)c2)ccc1N,inactive,
Cc1cccc([N+](=O)[O-])c1,inactive,
CCOC(=O)C(O)(c1ccc(Cl)cc1)c1ccc(Cl)cc1,,79.6 µM (active)
CCCCCCCCCC[N+](C)(C)CCCCCCCCCC,,3.81 µM (active)
